# Target: NGDN
# Experiment: pooled miR-30 sensor sort-seq; sequence = guide strand
# Details: shRNA
# Further: reference of the scale not given here.
row,Sequence,sensor-assay potency score (higher = more potent)
1,TTTTCTTCCGACCTTTCTGAGG,-1.13
2,TTTCTGTAGGATAGGCACCAGC,-1.35
3,ATATTTCTTAGACACTCCCTTC,-0.888
4,TGTCACTGCAGTCTTGATCAGC,-0.949
5,TTGCTCATCATATTGCTGGGAT,0.439
6,TTCGCCGTCCTTTCTCTCGCTT,-0.269
7,TAGGATTCTGATCCTCATCAAG,-1.32
8,TACAGCCATCACTTGCTCCTGG,-0.0207
9,TTTCTCTCGCTTACTGACGCTC,-0.845
10,TAATGTACTGGAACCAAGCGTG,-0.00853
11,TTCTAGACGCTTCTTCTCCCGC,-0.831
12,TTGCTCGTTTTCGCCGTCCTTT,-1.03

# Target: NHP2
# Experiment: as above
# Details: shRNA
row,Sequence,sensor-assay potency score (higher = more potent)
1,TTCACCGCTTTCTTGATGCATT,-0.959
2,TTCTGCTTCACCGCTTTCTTGA,-0.609
3,TAGAGCTTCCGCGTGAGGCGGC,-0.484
4,TAGACATAGGGCAAATTTCGGT,-0.754
5,TTCTGAACCTCTTTCACCCCGC,-0.0214
6,TCTGCTTCTGCTTCACCGCTTT,0.228
7,TTGACCATTATCACACAGGTGG,-0.273
8,TGCATTTGTAGAGCTTCCGCGT,-0.805
9,TTGACCAGCAGCTCCTGGTAGG,-0.886
10,TTTGTAGAGCTTCCGCGTGAGG,-1.63
11,TTTCTTGATGCATTTGTAGAGC,-0.635
12,TTTCTGAACCTCTTTCACCCCG,0.283

# Target: NKIRAS2
# Experiment: as above
# Details: shRNA
row,Sequence,sensor-assay potency score (higher = more potent)
1,TGCGTCTCGATCATCTCCGAAC,-1.51
2,TTGTTCTTCCGGCTGAGGGGGA,-0.774
3,TTGCGTCATCTTGCTGGCCAAG,-1.52
4,TTGCCAAGGACCACGATGGTGA,-0.541
5,TCTCGATCATCTCCGAACCCAC,-1.49
6,TATAATAGGAACTCAGACCCAA,-0.0468
7,TTGAGCAGCTCCACACGCTGAA,-0.404
8,AAAGACTCTCTGCTATCTGTGC,-0.545
9,TATTGTGTCCAACCAATGCATC,-1.63
10,TTTGTCAATCTCCTTCTTGAGC,-1.29
11,TGTAAGTCACACTTGTTGCCAA,0.157
12,TTATTGTGTCCAACCAATGCAT,-0.509

# Target: NKPD1
# Experiment: as above
# Details: shRNA
row,Sequence,sensor-assay potency score (higher = more potent)
1,TTGTCGGGCACGTACTCGTAGA,-1.44
2,AGGAACTGCAGCTTGGTGCGGC,-1.31
3,TAGATCTCCAGGAAGCACAGGA,0.323
4,TTGTCGCGGAAAACGTCCCAGA,-1.15
